Common to all, as to assay: NCI-60 one-dose screen, 48 h (100 = growth as untreated, 0 = no growth, -100 = all killed)
The test system of assay [1] is HCT-15 colon. The following applies: 10 µM unless noted.
Assay [2] has as its system HT29 colon. The following applies: 10 µM unless noted.
The subject of assay [3] is SNB-75 CNS. Particulars: 10 µM unless noted.
Assay [4] has as its system SNB-19 CNS. Particulars: 10 µM unless noted.
The subject of assay [5] is U251 CNS. Particulars: 10 µM unless noted.
The test system of assay [6] is PC-3 prostate. The following applies: 10 µM unless noted.
Assay [7] relates to SK-MEL-5 melanoma. Particulars: 10 µM unless noted.
The test system of assay [8] is UACC-62 melanoma. Particulars: 10 µM unless noted.
The test system of assay [9] is LOX IMVI melanoma. Particulars: 10 µM unless noted.
The subject of assay [10] is SK-MEL-28 melanoma. The following applies: 10 µM unless noted.
Assay [11] deals with SK-MEL-2 melanoma. Particulars: 10 µM unless noted.
Assay [12] deals with EKVX NSCLC. Particulars: 10 µM unless noted.
Assay [13] relates to SN12C renal. The following applies: 10 µM unless noted.
The subject of assay [14] is UO-31 renal. The following applies: 10 µM unless noted.
For assay [15], the system named is TK-10 renal. Particulars: 10 µM unless noted.
Assay [16] relates to ACHN renal. The following applies: 10 µM unless noted.
Assay [17] concerns CAKI-1 renal. The following applies: 10 µM.
Assay [18] relates to A498 renal. Particulars: 10 µM unless noted.
Assay [19] relates to CCRF-CEM leukemia. Particulars: 10 µM unless noted.
In assay [20] the test system is MOLT-4 leukemia. The following applies: 10 µM unless noted.

Structures are written as SMILES. The panel holds about 83,000 compounds, 20% with a hit somewhere; the sample as a whole holds those more often.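 Values shown are percent growth following 48 h exposure of cells in 96-well plates to a single concentration of compound; below 10 was considered active.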 Values without a mark were called inactive. Calls of active or inactive are those of the source.

With `O=C1C[C@@H](c2ccccc2)Oc2c(Cc3ccccc3O)c(O)c(Cc3cc(Cc4cc(Cc5ccccc5O)ccc4O)ccc3O)c(O)c21`, the growth was 104% in assay [1]; 128% in assay [2]; 72.7% in assay [3]; 99.7% in assay [4]; 93.7% in [5]; 89.1% in assay [6]. The growth in [7] is 98.6%; in assay [8] it was 72.7%; in assay [9] it was 87.2%; in assay [10] it was 114%; in assay [11] it was 110%; in assay [12] it was 93.2%. Moreover, the growth is 100% in [13]; 66.6% in assay [14]; 147% in assay [15]; 94.4% in assay [16]; 75.5% in assay [17]; 98.3% in assay [18]. Further, the growth is 91.5% in [19] and 76.3% in assay [20].
`Cc1cnc2nc(NN)[nH]n12`: the growth in assay [1] is 101%; in assay [2], 103%; in [3], 95.6%; in assay [4], 95.3%; in assay [5] it was 101%; in assay [6], 98.3%. Also, the growth in assay [7] was 99.8%; in assay [8], 95.6%; in assay [9], 87.5%; in [10], 108%; in assay [11] it was 102%; in assay [12], 98.5%. Besides, the growth in [13] was 98.6%; in assay [14] it was 81.3%; in assay [15], 105%; in assay [16], 98.4%; in assay [17], 86.2%; in assay [18], 111%. Moreover, the growth in assay [19] and in [20] was 102% in each case.
Regarding `O=C(NNc1nc2cc(F)c(F)cc2n2cccc12)c1ncccn1`, the growth in [1] is 28.8%; in assay [2] it was 34.3%; in assay [3] it was -1.51% (active); in assay [4] it was 25.8%; in [5], 18.3%; in [6] it was 32.4%. Moreover, the growth in assay [7] was -70.7% (active); in [8] it was 18.3%; in assay [9], 16.1%; in assay [10], 25.7%; in [11], 34.5%; in [12], 17.3%. The growth in assay [13] was 23.9%; in assay [14], 17.7%; in assay [15], 48.6%; in [16], 12.7%; in [17], 18.2%; in [18], 17.7%. Moreover, the results for the growth in assay [19] and in assay [20] were 12.7% and 16.6%, respectively.
In the case of `CNC(=O)c1cc(N2CCc3cc(NC(=O)Nc4ccc(Cl)c(Cl)c4)ccc32)ccn1`, the growth in assay [1] was 63%; in [2] it was 82.1%; in [3], 87.9%; in [4], 81.4%; in assay [5], 70%; in assay [6] it was 65.2%. Moreover, the growth is 74.5% in assay [7]; 78.9% in [8]; 86.9% in [9]; 86.5% in assay [10]; 84.3% in [11]; 85.3% in [12]. Further, the growth in [13] was 86.1%; in assay [14], 89.1%; in assay [15], 99.3%; in [16], 80.1%; in assay [17] it was 82.2%; in [18] it was 89.1%. Besides, the growth in assay [19] is 86.5%; in assay [20] it was 67.7%.
Consider `COc1ccc(Cn2cc3c(c2-c2ccccc2)CCCc2cnoc2-3)cc1[N+](=O)[O-]`, for which the growth is 27.3% in [1]; 40.8% in assay [2]; 55.8% in assay [3]; 75.6% in assay [4]; 77.5% in assay [5]; 69.5% in assay [6]. For the same compound, the growth in assay [7] is 71.5%; in assay [8], 52.1%; in assay [9] it was 87.8%; in [10] it was 76.9%; in assay [11] it was 60.4%; in [12] it was 78.9%. The growth in [13] was 82.2%; in assay [14] it was 55.5%; in assay [15] it was 109%; in [16] it was 87.1%; in assay [17], 50.5%; in assay [18], 66.8%. Moreover, the growth in [19] was 52.6%; in assay [20], 47%.
With `COc1cc(/C=C/C(=O)c2ccc(N3CCN(C)CC3)cc2)ccc1F`, the growth in assay [1] was 36.4%; in [2] it was 46.5%; in assay [3] it was 58%; in [4], 66.9%; in assay [5], 76.2%; in assay [6], 61.5%. Moreover, the growth in assay [7] is 95.6%; in assay [8] it was 88.6%; in assay [9], 17.8%; in assay [10] it was 98.3%; in assay [11], 115%; in assay [12], 88.4%. For the same compound, the growth in [13] is 81.2%; in assay [14] it was 56.5%; in [15] it was 124%; in [16] it was 79%; in [17], 63.6%; in [18], 98.7%. The growth in assay [19] is 53.8%; in assay [20] it was 88.5%.
For `O=C(NNc1nc2cc(F)c(F)cc2n2cccc12)c1ccncn1`, the growth in [1] was 23.6%; in assay [2], 27.3%; in assay [3], -6.38% (active); in [4], 27.5%; in assay [5], 17.9%; in assay [6], 33.2%. Further, the growth is -19.4% (active) in [7]; 19% in [8]; 11.7% in [9]; 29.4% in [10]; 29.8% in assay [11]; 12.2% in assay [12]. The growth in assay [13] is 26.2%; in assay [14], 20.7%; in [15], 27.1%; in assay [16], 14.1%; in assay [17] it was 17.2%; in assay [18], 46.5%. Moreover, the figures for the growth in [19] and in assay [20] were 7.72% (active) and 8.93% (active), respectively.

The values above are taken from PubChem BioAssay (NCI).
